# Reference: PubChem BioAssay (EPA / NIEHS)
# “And” between values parts separate entries of the source, which are not always exact repeats. Equal values may be shown once. Some structures have more than one record in an assay (separate samples or runs), and their calls can disagree. The source made the active and inactive calls. How the source made its calls, unless noted: active means hit-call score of the fitted dose curve at least 0.9, where 1 is the maximum; inactive means score below 0.9.
# Legend:
# [1] = read-out: Interleukin-1 alpha (IL1a), IL1A (gene 3552); test: BSK_LPS_IL1a: BioMAP Diversity Plus: LPS Assay for Interleukin-1 alpha (IL1a) Biomarker Activity (AID 2283080); details: primary human HUVEC with PBMC; actives raise or lower the signal
# How it was run: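 Human umbilical vein endothelial cells co-cultured with PBMC and stimulated with LPS; IL-1a measured by ELISA 24 h after dosing. Bidirectional fitting against DMSO; cytotoxicity checked by SRB staining in parallel cultures.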
# [2] = read-out: Monocyte Chemoattractant Protein-1 (MCP1), CCL2 (gene 6347); test: BSK_LPS_MCP1: BioMAP Diversity Plus: LPS Assay for Monocyte Chemoattractant Protein-1 (MCP1) Biomarker Activity (AID 2283081); details: primary human HUVEC with PBMC; actives raise or lower the signal;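 on AC50: secreted MCP-1 protein quantified by ELISA in culture supernatant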
# How it was run: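 Human umbilical vein endothelial cells co-cultured with PBMC, LPS-stimulated; secreted MCP-1 measured by ELISA 24 h after compound addition. Bidirectional curve fitting against DMSO baseline; SRB total-protein staining in parallel cultures for cytotoxicity.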
# [3] = BSK_LPS_PGE2: BioMAP Diversity Plus: LPS Assay for Prostaglandin E2 (PGE2) Biomarker Activity (AID 2283082); details: primary human HUVEC with PBMC; actives raise or lower the signal
# How it was run: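 PGE2 release measured by ELISA in an LPS-activated co-culture of human umbilical vein endothelial cells and peripheral blood mononuclear cells, read at 24 h post-dosing. DMSO served as baseline for bidirectional curve fitting.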
# [4] = read-out: Macrophage colony-stimulating factor (MCSF), CSF1 (gene 1435); test: BSK_LPS_MCSF: BioMAP Diversity Plus: LPS Assay for Macrophage colony-stimulating factor (MCSF) Biomarker Activity (AID 2283083); details: primary human HUVEC with PBMC; actives raise or lower the signal
# How it was run: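 HUVEC–PBMC co-culture, M-CSF measured by ELISA 24 h after chemical dosing. Fitted in both directions relative to DMSO as negative control; overt cytotoxicity assessed by SRB total-protein staining in parallel cultures.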
# [5] = read-out: Tissue Factor, F3 (gene 2152); test: BSK_LPS_TissueFactor: BioMAP Diversity Plus: LPS Assay for Tissue Factor Biomarker Activity (AID 2283084); details: primary human HUVEC with PBMC; actives raise or lower the signal
# How it was run: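 Human umbilical vein endothelial cells co-cultured with PBMC were dosed with compound. Cell-surface CD142 was measured by ELISA 24 h later. Activity was fitted bidirectionally against DMSO, with SRB total-protein staining in parallel cultures for cytotoxicity.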
# [6] = read-out: Tumor necrosis factor (Homo sapiens) (UniProt P01375); test: BSK_LPS_TNFa: BioMAP Diversity Plus: LPS Assay for Tumour Necrosis Factor alpha (TNFa) Biomarker Activity (AID 2283085); details: primary human HUVEC with PBMC; actives raise or lower the signal;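 on AC50: TNFa protein level quantified by ELISA in the co-culture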
# How it was run: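 TNFa was quantified by ELISA in LPS-activated co-cultures of human endothelial cells and PBMC, 24 h post-dosing. Both increases and decreases versus DMSO were fitted.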
# [7] = read-out: Vascular cell adhesion molecule 1 (VCAM1), VCAM1 (gene 7412); test: BSK_LPS_VCAM1: BioMAP Diversity Plus: LPS Assay for Vascular cell adhesion molecule 1 (VCAM1) Biomarker Activity (AID 2283086); details: primary human HUVEC with PBMC; actives raise or lower the signal
# How it was run: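 VCAM-1 quantified by ELISA in an LPS-activated co-culture of human endothelial cells and peripheral blood mononuclear cells, read 24 h post-treatment. Fitted in both directions versus DMSO; parallel SRB staining flags overt cytotoxicity.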
# [8] = read-out: CD40, CD40 (gene 958); test: BSK_SAg_CD40: BioMAP Diversity Plus: SAg Assay for CD40 Biomarker Activity (AID 2283088); details: primary human HUVEC with PBMC; actives raise or lower the signal
# How it was run: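 HUVEC plus PBMC co-culture, superantigen-activated, with CD40 read by ELISA 24 h after dosing. Curves fitted in both directions against DMSO. Overt cytotoxicity checked by parallel SRB total-protein staining.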
# [9] = read-out: CD69, CD69 (gene 969); test: BSK_SAg_CD69: BioMAP Diversity Plus: SAg Assay for CD69 Biomarker Activity (AID 2283089); details: primary human HUVEC with PBMC; actives raise or lower the signal;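 on AC50: cell surface CD69 protein quantified by ELISA with fluorescence detection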
# How it was run: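 Endothelial/PBMC co-culture; chemical added; 24 h incubation; CD69 ELISA with fluorescence detection; bidirectional fit vs DMSO.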
# [10] = read-out: Monocyte Chemoattractant Protein-1 (MCP1), CCL2 (gene 6347); test: BSK_SAg_MCP1: BioMAP Diversity Plus: SAg Assay for Monocyte Chemoattractant Protein-1 (MCP1) Biomarker Activity (AID 2283090); details: primary human HUVEC with PBMC; actives raise or lower the signal
# How it was run: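 Values derive from bidirectional fitting of ELISA-measured MCP1 against DMSO controls. Readings were taken 24 h after dosing human vascular endothelial cells co-cultured with peripheral blood mononuclear cells under superantigen stimulation.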
# [11] = read-out: E-selectin (Homo sapiens) (UniProt P16581); test: BSK_SAg_Eselectin: BioMAP Diversity Plus: SAg Assay for Eselectin Biomarker Activity (AID 2283091); details: primary human HUVEC with PBMC; actives raise or lower the signal
# How it was run: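 Human umbilical vein endothelial cells co-cultured with peripheral blood mononuclear cells, SAg system. E-selectin is measured by ELISA 24 h after dosing and fitted bidirectionally against DMSO. Cytotoxicity is checked by SRB staining of parallel cultures.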
# [12] = read-out: Monokine induced gamma interferon (MIG), CXCL9 (gene 4283); test: BSK_SAg_MIG: BioMAP Diversity Plus: SAg Assay for Monokine induced gamma interferon (MIG) Biomarker Activity (AID 2283092); details: primary human HUVEC with PBMC; actives raise or lower the signal
# How it was run: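 Measures CXCL9 protein by ELISA in a human vascular primary-cell co-culture (umbilical vein endothelium with PBMC) 24 h after chemical addition. Activity is scored up or down from the DMSO control.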
# [13] = BSK_SAg_PBMCCytotoxicity: PBMC Cytotoxicity Assessment in the BioMAP Diversity Plus: SAg Assay (AID 2283093); details: primary human HUVEC with PBMC;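 further: PBMC viability measured as Alamar Blue reduction fluorescence at 546/580 nm; fitted both ways against DMSO so a hit may be loss or gain of signal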
# How it was run: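 Alamar Blue reduction (6 h, ex/em 546/580 nm) read after 90 h culture of PBMC pre-dosed 1 h then stimulated with SEB plus TSST-1, 20 ng/mL each. Gain or loss of signal fitted relative to DMSO.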
# [14] = read-out: Interleukin-8 (IL8), CXCL8 (gene 3576); test: BSK_SAg_IL8: BioMAP Diversity Plus: SAg Assay for Interleukin-8 (IL8) Biomarker Activity (AID 2283094); details: primary human HUVEC with PBMC; actives raise or lower the signal
# How it was run: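 ELISA readout of IL-8 from a superantigen-activated endothelial/PBMC primary human co-culture, taken 24 h post-dosing and fitted in both directions against DMSO; parallel SRB total-protein staining flags overt cytotoxicity.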
# [15] = BSK_SAg_Proliferation: Cell Proliferation Assessment in the BioMAP Diversity Plus: SAg Assay (AID 2283095); details: primary human HUVEC with PBMC;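 further: relative cell number as total protein by SRB absorbance in sub-confluent culture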
# How it was run: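 Relative cell number in the endothelial cell/PBMC co-culture was quantified at 96 h by SRB staining (0.1% SRB, 10% TCA fixation, read at 560 nm). Curves were fitted in both directions relative to DMSO baseline.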
# [16] = BSK_SAg_SRB: Viability Assessment in the BioMAP Diversity Plus: SAg Assay (AID 2283096); details: primary human HUVEC with PBMC;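 further: cells read one day after compound addition; hits may be either gain or loss of signal compared with DMSO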
# How it was run: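 SRB absorbance at 560 nm served as the viability read-out. Cells (HUVEC plus peripheral blood mononuclear cells) were TCA-fixed and stained 24 h post-dosing; activity fitted in both directions against DMSO controls.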
# [17] = target: human CYP2D6, CYP2D6 (gene 1565) (UniProt P10635); test: NVS_ADME_hCYP2D6: NovaScreen (NVS) CYP450-related Enzyme Activity (ADME) Assay for human CYP2D6 (AID 2283107; active means hit-call score of the fitted dose curve at least 0.9, where 1 is the maximum)
# How it was run: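 Cell-free assay using recombinant human CYP2D6 expressed in insect cells, with a fluorogenic substrate read after 1 h. Primary screen in duplicate at 10 uM; actives followed up in concentration series. Loss of signal fitted relative to acetonitrile.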
# [18] = read-out: CD38, CD38 (gene 952); test: BSK_SAg_CD38: BioMAP Diversity Plus: SAg Assay for CD38 Biomarker Activity (AID 2283087); details: primary human HUVEC with PBMC; actives raise or lower the signal
# How it was run: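 CD38 quantified by ELISA (fluorescence) in a superantigen-activated endothelial cell–PBMC co-culture at 24 h post-dose. Activity fitted in both directions relative to DMSO; parallel SRB and Alamar Blue cytotoxicity read-outs.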
# E-selectin (Homo sapiens), sequence (P16581 whole entry, looked up): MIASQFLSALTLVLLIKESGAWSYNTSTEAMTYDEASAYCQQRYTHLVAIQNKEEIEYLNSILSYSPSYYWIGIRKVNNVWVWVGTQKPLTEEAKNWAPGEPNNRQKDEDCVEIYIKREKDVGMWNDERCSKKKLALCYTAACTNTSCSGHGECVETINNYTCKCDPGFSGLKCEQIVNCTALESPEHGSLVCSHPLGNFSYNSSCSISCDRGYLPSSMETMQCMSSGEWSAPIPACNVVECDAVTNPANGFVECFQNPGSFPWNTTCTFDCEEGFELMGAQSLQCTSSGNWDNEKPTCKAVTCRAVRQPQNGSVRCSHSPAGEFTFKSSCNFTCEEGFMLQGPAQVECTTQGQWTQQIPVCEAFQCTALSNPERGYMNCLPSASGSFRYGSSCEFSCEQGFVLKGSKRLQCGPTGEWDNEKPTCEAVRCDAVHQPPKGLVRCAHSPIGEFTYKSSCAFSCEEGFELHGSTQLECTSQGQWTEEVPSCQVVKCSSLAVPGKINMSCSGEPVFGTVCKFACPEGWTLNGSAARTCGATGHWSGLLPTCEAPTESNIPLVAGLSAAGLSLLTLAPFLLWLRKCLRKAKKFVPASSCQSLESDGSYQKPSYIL
# Tumor necrosis factor (Homo sapiens), sequence (P01375 whole entry, looked up): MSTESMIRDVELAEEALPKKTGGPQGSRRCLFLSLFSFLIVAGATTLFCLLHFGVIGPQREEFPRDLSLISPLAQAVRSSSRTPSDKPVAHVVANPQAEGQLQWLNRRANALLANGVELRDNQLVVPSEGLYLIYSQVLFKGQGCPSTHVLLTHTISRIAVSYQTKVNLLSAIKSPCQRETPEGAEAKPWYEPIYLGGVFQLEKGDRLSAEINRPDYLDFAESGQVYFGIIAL
# human CYP2D6, CYP2D6 (gene 1565), sequence (P10635 whole entry, looked up): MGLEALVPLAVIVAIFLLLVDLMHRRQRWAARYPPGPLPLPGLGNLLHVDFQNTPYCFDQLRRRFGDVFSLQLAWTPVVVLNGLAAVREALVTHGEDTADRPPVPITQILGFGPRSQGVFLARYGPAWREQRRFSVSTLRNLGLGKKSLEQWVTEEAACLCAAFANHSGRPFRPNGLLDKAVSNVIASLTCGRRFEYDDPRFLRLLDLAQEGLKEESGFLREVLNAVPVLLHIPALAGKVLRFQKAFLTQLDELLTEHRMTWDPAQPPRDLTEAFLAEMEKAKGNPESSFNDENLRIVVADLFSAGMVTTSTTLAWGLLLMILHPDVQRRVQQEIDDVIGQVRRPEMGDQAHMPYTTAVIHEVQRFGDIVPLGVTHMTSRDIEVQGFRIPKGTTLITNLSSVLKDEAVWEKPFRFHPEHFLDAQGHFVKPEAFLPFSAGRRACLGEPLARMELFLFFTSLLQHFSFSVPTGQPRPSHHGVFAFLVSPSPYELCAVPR
smiles,measurement,setting,value
CCCCC(CC)COP(=O)(O)OCC(CC)CCCC (stereo not drawn),outcome,[1],inactive
same,outcome,[2],inactive
same,outcome,[3],inactive
same,outcome,[4],inactive
same,outcome,[5],inactive
same,outcome,[6],inactive
same,outcome,[7],inactive
same,outcome,[8],inactive
same,outcome,[9],inactive
same,outcome,[10],inactive
same,outcome,[11],inactive
same,outcome,[12],inactive
same,outcome,[13],inactive
same,outcome,[14],inactive
same,outcome,[15],inactive
same,outcome,[16],inactive
CCCCNc1ccccc1,outcome,[1],inactive
same,outcome,[2],inactive
same,outcome,[3],inactive
same,outcome,[4],inactive
same,outcome,[5],inactive
same,outcome,[6],inactive
same,outcome,[8],inactive
same,outcome,[9],inactive
same,outcome,[10],inactive
same,outcome,[11],inactive
same,outcome,[12],inactive
same,outcome,[14],inactive
same,outcome,[15],inactive
same,outcome,[16],inactive
CCCCCCCCCCCCCCCC[N+](C)(C)Cc1ccccc1,AC50,[1],9.26 µM (active)
same,AC50,[2],11.4 µM (active)
same,outcome,[3],inactive
same,AC50,[4],1.74 µM (active)
same,AC50,[5],10.7 µM (active)
same,AC50,[6],3.79 µM (active)
same,AC50,[8],14.7 µM (active)
same,AC50,[9],12.4 µM (active)
same,AC50,[10],2.97 µM (active)
same,AC50,[11],20 µM (active)
same,AC50,[12],2.96 µM (active)
same,AC50,[14],10 µM (active)
same,AC50,[15],456 nM (active)
same,AC50,[16],5.21 µM (active)
same,AC50,[17],0.401 µM (active)
C=C(C)C(=O)OCC(F)(F)C(F)(F)C(F)(F)F,outcome,[1],inactive
same,outcome,[2],inactive
same,outcome,[3],inactive
same,outcome,[4],inactive
same,outcome,[5],inactive
same,outcome,[6],inactive
same,outcome,[18],inactive
same,outcome,[8],inactive
same,outcome,[9],inactive
same,outcome,[10],inactive
same,outcome,[11],inactive
same,outcome,[12],inactive
same,outcome,[13],inactive
same,outcome,[14],inactive
same,outcome,[15],inactive
same,outcome,[16],inactive
COC(=O)CCC(F)(F)C(F)(F)C(F)(F)C(F)(F)F,outcome,[1],inactive
same,outcome,[2],inactive
same,outcome,[3],inactive
same,outcome,[4],inactive
same,outcome,[5],inactive
same,outcome,[6],inactive
same,outcome,[18],inactive
same,outcome,[8],inactive
same,outcome,[9],inactive
same,outcome,[10],inactive
same,outcome,[11],inactive
same,outcome,[12],inactive
same,outcome,[13],inactive
same,outcome,[14],inactive
same,outcome,[15],inactive
same,outcome,[16],inactive
FC(F)(I)C(F)(F)C(F)(F)C(F)(F)I,outcome,[1],inactive
same,outcome,[2],inactive
same,outcome,[3],inactive
same,outcome,[4],inactive
same,outcome,[5],inactive
same,outcome,[6],inactive
same,outcome,[8],inactive
same,AC50,[9],46.7 µM (active)
same,outcome,[9],inactive
same,outcome,[10],inactive
same,AC50,[11],44.1 µM (active)
same,outcome,[11],inactive
same,outcome,[12],inactive
same,AC50,[14],30 µM (active)
same,outcome,[14],inactive
same,AC50,[15],54.2 µM (active) and 54.1 µM (active) and 46.5 µM (active)
same,outcome,[16],inactive
O=C(O)C(F)(F)C(F)(F)C(F)F,outcome,[1],inactive
same,outcome,[2],inactive
same,outcome,[3],inactive
same,outcome,[4],inactive
same,outcome,[5],inactive
same,outcome,[6],inactive
same,outcome,[8],inactive
same,outcome,[9],inactive
same,outcome,[10],inactive
same,outcome,[11],inactive
same,outcome,[12],inactive
same,outcome,[14],inactive
same,outcome,[15],inactive
same,outcome,[16],inactive
